# In ChEMBL document CHEMBL2218924, “A broad activity screen in support of a chemogenomic map for kinase signalling research and drug discovery” (Biochem J, 2013):
# Columns and labels:
# [1] = molecular target: T1, Ephrin type-A receptor 3 (Homo sapiens) (UniProt P29320); details: at 10 µM
# T1 sequence (whole entry): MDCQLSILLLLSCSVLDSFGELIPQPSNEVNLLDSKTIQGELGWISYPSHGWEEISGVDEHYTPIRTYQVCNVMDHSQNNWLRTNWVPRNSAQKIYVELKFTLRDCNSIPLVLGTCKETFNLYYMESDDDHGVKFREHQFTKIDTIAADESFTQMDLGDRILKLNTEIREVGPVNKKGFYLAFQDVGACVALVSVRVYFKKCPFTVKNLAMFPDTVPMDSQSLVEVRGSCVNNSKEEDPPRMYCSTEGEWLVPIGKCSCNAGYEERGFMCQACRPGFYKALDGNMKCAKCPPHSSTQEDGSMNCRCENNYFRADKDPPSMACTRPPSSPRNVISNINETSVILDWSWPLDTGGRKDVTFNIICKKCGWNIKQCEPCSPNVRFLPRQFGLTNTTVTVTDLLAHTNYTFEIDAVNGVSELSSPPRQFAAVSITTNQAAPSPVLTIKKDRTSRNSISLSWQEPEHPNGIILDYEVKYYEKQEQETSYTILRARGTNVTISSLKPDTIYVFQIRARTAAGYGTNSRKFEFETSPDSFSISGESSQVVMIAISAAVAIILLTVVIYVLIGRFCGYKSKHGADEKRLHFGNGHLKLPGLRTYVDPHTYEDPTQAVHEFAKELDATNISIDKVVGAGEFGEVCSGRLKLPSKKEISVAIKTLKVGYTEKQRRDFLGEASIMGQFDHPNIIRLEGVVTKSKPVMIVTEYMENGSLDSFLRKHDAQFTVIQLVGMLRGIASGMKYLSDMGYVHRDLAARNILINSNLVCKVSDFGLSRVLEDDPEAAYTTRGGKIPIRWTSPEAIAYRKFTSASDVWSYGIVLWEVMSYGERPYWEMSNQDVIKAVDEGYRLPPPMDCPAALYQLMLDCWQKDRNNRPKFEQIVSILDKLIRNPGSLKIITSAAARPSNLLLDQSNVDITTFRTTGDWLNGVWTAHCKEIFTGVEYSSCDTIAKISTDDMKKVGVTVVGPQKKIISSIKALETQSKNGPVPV
# [2] = molecular target: Ephrin type-A receptor 4 (Homo sapiens) (UniProt P54764); details: at 1 µM
# Sequence of Ephrin type-A receptor 4 (Homo sapiens) (P54764 whole entry): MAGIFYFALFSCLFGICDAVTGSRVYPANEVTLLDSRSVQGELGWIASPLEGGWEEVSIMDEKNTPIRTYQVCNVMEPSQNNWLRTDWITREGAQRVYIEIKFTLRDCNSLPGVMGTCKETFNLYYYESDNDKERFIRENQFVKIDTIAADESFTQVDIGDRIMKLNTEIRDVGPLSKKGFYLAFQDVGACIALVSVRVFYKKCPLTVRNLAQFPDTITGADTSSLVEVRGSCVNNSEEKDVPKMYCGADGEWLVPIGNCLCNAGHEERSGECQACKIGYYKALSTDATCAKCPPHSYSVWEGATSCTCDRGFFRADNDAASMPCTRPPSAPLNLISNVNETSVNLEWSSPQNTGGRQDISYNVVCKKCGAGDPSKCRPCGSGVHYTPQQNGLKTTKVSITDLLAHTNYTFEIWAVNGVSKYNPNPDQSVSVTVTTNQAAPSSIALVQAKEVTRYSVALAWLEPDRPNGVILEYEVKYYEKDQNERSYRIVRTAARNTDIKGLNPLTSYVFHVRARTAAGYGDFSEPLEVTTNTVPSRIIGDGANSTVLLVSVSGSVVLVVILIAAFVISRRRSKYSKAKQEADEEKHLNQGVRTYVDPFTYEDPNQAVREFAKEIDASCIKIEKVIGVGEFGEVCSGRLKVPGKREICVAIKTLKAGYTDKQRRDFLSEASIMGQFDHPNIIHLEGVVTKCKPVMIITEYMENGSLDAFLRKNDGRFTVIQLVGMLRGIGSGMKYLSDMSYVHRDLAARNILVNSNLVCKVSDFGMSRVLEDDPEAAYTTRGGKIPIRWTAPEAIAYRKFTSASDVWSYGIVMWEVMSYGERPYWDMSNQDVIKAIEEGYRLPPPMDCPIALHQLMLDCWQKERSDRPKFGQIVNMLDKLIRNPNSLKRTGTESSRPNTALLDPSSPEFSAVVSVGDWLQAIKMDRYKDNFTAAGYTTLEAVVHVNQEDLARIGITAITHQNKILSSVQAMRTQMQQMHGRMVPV
# [3] = molecular target: Ephrin type-A receptor 4 (Homo sapiens) (UniProt P54764); details: at 10 µM
# [4] = molecular target: Ephrin type-A receptor 5 (Homo sapiens) (UniProt P54756); details: at 1 µM
# Sequence of Ephrin type-A receptor 5 (Homo sapiens) (P54756 whole entry): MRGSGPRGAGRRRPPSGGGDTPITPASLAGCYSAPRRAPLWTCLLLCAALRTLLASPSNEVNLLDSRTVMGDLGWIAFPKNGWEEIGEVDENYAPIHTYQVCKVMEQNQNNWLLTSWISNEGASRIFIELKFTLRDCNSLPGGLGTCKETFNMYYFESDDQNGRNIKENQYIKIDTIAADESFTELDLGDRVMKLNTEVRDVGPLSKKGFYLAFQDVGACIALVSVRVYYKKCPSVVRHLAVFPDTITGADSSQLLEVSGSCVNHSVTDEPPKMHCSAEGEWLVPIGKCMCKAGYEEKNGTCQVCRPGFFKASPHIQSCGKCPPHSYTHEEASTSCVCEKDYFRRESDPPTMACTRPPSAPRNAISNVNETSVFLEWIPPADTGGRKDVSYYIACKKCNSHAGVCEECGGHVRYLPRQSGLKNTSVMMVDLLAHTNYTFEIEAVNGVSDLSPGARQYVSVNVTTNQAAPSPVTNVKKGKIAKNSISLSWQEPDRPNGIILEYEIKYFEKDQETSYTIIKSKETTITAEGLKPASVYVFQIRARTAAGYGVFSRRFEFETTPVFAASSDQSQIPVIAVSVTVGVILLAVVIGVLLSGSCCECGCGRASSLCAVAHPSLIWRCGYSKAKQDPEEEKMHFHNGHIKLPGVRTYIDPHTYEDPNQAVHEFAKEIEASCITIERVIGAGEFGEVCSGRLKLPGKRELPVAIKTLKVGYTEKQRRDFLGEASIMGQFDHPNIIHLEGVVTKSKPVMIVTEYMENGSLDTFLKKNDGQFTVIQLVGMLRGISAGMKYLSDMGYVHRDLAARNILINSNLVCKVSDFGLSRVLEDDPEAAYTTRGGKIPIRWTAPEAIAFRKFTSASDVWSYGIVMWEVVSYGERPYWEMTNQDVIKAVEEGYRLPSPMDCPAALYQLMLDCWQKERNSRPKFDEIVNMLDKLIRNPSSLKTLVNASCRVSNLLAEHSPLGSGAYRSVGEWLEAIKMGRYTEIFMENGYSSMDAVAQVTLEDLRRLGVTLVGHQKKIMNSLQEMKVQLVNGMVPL
# [5] = molecular target: Ephrin type-A receptor 5 (Homo sapiens) (UniProt P54756); details: at 10 µM
# [6] = molecular target: Ephrin type-A receptor 7 (Homo sapiens) (UniProt Q15375); details: at 1 µM
# Sequence of Ephrin type-A receptor 7 (Homo sapiens) (Q15375 28-998 limits assumed): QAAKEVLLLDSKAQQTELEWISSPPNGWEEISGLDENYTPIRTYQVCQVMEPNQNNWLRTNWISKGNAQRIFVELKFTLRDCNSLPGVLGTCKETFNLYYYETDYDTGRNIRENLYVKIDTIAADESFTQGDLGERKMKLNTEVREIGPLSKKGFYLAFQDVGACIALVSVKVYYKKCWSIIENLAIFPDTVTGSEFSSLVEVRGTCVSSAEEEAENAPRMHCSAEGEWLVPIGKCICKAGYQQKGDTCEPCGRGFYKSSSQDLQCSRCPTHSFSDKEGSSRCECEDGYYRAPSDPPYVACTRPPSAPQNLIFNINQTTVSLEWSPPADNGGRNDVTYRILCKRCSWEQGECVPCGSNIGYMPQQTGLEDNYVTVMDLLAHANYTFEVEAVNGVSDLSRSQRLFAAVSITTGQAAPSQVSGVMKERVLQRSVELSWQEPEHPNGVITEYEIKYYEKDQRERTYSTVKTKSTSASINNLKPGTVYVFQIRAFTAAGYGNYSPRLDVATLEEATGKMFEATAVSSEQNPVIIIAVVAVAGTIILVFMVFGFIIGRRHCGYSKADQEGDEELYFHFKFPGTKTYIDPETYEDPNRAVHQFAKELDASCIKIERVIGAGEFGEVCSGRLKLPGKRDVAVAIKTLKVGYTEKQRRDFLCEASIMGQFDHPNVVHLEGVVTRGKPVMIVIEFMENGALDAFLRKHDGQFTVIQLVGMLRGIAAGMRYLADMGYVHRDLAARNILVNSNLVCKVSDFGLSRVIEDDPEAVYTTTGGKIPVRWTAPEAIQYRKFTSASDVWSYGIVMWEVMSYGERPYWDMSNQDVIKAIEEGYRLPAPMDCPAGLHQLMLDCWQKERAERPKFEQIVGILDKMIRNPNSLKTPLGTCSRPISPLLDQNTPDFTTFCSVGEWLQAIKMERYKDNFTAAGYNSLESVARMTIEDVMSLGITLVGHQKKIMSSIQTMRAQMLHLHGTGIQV
# [7] = molecular target: Ephrin type-A receptor 7 (Homo sapiens) (UniProt Q15375); details: at 10 µM
# [8] = molecular target: T2, Ephrin type-A receptor 8 (Homo sapiens) (UniProt P29322); details: at 1 µM
# T2 sequence (whole entry): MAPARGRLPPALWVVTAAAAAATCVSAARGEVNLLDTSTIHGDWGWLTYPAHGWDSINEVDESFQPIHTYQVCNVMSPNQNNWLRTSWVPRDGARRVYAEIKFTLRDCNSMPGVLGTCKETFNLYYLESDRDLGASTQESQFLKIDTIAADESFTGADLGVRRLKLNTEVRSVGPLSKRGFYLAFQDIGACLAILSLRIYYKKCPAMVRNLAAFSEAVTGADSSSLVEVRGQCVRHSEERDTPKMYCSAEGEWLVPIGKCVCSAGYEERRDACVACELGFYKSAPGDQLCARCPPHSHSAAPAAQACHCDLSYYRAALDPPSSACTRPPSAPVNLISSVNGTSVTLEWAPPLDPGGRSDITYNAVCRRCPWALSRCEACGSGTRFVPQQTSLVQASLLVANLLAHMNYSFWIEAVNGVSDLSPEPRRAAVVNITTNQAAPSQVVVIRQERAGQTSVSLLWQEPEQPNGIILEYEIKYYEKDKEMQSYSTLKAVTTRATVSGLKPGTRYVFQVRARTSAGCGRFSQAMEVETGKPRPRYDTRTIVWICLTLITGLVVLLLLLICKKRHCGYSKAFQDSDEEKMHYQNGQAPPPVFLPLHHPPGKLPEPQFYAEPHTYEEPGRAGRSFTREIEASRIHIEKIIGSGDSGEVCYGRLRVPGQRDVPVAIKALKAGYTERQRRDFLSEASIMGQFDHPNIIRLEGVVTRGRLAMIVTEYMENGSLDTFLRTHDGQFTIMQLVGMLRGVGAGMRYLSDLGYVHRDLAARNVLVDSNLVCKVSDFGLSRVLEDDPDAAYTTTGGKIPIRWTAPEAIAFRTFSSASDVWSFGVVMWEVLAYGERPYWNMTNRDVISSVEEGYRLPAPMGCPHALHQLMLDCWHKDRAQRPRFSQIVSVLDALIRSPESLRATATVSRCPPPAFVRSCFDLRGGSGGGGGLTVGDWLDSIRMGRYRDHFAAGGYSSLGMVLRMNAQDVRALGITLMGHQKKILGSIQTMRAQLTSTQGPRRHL
# [9] = molecular target: T2, Ephrin type-A receptor 8 (Homo sapiens); details: at 10 µM
# [10] = molecular target: T3, Ephrin type-B receptor 1 (Homo sapiens) (UniProt P54762); details: at 1 µM
# T3 sequence (whole entry): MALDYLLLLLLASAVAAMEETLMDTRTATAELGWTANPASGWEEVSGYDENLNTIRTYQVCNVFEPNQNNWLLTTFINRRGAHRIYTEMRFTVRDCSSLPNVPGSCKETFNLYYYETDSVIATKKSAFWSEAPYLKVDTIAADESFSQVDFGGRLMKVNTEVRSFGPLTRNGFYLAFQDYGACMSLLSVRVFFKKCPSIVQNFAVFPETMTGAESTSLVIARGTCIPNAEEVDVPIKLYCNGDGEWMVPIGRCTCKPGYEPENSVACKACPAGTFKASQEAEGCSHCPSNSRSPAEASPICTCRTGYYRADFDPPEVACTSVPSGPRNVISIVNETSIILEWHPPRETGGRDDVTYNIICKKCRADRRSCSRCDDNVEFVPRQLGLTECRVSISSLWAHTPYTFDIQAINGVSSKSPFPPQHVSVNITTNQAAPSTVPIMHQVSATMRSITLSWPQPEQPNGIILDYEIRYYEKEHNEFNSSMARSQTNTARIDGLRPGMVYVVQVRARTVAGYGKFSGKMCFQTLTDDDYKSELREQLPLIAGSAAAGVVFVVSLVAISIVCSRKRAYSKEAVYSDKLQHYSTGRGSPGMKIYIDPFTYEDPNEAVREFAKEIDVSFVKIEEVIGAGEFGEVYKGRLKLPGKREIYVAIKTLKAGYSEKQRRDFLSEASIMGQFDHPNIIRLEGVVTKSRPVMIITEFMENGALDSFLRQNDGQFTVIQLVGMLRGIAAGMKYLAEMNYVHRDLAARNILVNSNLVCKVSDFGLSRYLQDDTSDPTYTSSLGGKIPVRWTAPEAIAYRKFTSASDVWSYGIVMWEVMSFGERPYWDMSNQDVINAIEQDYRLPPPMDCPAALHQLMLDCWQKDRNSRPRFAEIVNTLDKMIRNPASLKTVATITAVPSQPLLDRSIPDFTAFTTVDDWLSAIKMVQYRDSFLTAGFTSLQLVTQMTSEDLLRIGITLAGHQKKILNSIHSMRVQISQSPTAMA
# [11] = molecular target: T3, Ephrin type-B receptor 1 (Homo sapiens); details: at 10 µM
# [12] = molecular target: T4, Ephrin type-B receptor 2 (Homo sapiens) (UniProt P29323); details: at 1 µM
# T4 sequence (whole entry): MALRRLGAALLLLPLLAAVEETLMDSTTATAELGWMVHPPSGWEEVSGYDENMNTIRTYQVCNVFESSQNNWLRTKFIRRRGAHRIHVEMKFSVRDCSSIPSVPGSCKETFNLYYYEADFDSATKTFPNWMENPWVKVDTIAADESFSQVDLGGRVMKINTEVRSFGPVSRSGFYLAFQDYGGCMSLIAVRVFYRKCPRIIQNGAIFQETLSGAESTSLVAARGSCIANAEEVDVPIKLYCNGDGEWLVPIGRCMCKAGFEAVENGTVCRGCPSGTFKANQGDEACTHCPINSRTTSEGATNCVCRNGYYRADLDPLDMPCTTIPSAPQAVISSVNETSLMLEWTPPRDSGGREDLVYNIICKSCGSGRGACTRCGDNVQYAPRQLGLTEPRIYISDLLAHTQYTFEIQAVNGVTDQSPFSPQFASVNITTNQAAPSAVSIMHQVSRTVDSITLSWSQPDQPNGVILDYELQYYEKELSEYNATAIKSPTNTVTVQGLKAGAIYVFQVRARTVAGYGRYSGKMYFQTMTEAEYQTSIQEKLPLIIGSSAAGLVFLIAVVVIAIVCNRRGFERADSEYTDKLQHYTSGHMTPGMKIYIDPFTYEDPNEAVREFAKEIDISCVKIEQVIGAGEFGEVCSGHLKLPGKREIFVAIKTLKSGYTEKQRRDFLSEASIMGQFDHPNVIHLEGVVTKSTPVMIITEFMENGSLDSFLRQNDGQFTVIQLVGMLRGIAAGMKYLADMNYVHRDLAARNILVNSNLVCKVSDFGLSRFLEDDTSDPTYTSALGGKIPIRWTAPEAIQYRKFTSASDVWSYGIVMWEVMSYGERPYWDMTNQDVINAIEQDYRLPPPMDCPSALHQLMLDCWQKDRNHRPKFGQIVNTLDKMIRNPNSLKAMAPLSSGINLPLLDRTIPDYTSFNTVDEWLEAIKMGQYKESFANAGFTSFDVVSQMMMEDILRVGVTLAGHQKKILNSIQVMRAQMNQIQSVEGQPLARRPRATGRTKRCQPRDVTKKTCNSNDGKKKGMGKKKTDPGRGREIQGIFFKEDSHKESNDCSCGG
# [13] = molecular target: T4, Ephrin type-B receptor 2 (Homo sapiens); details: at 10 µM
# [14] = molecular target: T5, Ephrin type-B receptor 3 (Homo sapiens) (UniProt P54753); details: at 1 µM
# T5 sequence (whole entry): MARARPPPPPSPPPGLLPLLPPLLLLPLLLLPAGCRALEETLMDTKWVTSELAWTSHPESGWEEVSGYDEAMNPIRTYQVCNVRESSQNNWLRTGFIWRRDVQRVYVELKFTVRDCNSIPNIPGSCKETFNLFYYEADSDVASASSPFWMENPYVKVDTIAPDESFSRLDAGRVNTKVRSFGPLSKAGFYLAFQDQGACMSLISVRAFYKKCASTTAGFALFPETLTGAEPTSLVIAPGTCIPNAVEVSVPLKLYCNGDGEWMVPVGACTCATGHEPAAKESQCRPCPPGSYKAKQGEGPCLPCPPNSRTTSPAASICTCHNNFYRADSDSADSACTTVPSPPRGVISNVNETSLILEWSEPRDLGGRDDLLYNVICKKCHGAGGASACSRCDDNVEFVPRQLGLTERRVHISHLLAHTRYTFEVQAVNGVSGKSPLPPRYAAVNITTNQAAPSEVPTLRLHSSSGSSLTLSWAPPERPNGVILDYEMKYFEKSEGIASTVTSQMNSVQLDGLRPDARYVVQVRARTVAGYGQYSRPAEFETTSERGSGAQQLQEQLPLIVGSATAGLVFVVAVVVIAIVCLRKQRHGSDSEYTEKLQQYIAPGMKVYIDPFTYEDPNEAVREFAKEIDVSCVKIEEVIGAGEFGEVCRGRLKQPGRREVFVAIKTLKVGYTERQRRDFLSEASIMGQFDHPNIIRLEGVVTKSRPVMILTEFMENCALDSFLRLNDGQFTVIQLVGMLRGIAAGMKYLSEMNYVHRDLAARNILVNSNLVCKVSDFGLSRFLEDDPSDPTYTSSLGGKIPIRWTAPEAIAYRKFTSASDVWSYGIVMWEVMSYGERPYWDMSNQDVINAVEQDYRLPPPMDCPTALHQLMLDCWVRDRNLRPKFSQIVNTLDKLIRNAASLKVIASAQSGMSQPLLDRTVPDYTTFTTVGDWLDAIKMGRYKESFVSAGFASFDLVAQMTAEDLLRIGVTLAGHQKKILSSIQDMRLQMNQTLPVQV
# [15] = molecular target: T5, Ephrin type-B receptor 3 (Homo sapiens); details: at 10 µM
# [16] = molecular target: T6, Ephrin type-B receptor 4 (Homo sapiens) (UniProt P54760); details: at 1 µM
# T6 sequence (whole entry): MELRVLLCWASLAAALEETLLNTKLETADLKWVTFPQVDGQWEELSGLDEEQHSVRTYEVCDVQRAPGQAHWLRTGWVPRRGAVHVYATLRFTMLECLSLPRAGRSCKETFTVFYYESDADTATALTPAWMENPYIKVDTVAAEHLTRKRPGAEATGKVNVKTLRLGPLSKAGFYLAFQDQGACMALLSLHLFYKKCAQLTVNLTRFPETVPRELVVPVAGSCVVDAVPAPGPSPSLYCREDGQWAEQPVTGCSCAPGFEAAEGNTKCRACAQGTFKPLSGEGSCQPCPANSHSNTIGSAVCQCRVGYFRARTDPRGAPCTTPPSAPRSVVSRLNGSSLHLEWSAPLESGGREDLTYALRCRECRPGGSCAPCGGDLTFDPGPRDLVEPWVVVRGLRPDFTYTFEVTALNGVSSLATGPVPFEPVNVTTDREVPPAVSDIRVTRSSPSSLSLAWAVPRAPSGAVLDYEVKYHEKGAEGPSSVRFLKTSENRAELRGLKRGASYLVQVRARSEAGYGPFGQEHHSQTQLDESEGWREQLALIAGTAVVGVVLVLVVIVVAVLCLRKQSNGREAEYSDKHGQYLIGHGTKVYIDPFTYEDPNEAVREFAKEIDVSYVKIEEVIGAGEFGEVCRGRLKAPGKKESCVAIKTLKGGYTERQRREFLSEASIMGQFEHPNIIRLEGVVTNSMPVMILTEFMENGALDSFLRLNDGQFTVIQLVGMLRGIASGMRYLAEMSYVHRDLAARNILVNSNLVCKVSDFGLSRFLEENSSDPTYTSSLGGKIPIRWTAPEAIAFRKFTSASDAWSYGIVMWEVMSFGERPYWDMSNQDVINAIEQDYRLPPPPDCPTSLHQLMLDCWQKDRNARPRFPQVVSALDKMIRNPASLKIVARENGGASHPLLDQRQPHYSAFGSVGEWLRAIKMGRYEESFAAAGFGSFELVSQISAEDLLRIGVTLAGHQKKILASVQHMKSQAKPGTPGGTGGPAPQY
# [17] = molecular target: T6, Ephrin type-B receptor 4 (Homo sapiens); details: at 10 µM
# [18] = molecular target: Receptor tyrosine-protein kinase erbB-4 (Homo sapiens) (UniProt Q15303); details: at 1 µM
# Sequence of Receptor tyrosine-protein kinase erbB-4 (Homo sapiens) (Q15303 whole entry): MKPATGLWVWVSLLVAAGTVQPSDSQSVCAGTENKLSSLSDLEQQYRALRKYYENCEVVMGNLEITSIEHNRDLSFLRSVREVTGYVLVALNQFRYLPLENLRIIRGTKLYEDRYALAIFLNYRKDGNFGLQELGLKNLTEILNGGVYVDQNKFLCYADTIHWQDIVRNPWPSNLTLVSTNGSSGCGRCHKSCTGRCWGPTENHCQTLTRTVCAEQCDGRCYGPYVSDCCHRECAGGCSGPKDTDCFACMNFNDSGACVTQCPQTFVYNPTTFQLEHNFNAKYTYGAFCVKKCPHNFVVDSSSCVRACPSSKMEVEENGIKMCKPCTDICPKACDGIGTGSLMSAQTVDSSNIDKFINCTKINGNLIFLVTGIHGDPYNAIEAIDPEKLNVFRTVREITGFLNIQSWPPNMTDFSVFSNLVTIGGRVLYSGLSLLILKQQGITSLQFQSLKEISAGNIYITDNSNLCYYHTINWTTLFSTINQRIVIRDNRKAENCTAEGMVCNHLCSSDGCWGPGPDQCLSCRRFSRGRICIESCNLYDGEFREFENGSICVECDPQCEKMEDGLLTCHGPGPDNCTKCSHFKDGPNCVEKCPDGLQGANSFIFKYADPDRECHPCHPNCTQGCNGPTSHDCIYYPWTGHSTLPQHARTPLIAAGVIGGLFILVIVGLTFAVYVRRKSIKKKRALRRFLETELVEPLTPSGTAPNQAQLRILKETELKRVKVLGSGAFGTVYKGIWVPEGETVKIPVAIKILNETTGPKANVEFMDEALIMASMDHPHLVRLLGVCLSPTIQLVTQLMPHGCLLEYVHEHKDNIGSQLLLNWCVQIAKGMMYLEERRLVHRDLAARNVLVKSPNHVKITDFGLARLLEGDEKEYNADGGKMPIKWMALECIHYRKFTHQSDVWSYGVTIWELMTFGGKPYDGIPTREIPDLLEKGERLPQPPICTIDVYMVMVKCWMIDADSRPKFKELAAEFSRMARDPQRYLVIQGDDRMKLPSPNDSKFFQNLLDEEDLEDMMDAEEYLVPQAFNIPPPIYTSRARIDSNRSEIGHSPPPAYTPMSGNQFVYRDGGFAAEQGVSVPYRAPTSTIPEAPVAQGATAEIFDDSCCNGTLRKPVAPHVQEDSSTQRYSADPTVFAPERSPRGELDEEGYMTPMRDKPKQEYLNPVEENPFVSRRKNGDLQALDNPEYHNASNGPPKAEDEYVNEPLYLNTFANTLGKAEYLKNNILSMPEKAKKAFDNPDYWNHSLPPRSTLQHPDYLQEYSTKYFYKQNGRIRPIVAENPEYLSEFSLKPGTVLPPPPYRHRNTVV
smiles,measurement,setting,value
c1ccc2c(-c3ccncc3)c[nH]c2c1,residual activity,[1],92%
same,residual activity,[2],109%
same,residual activity,[3],98%
same,residual activity,[4],102%
same,residual activity,[5],111%
same,residual activity,[6],99%
same,residual activity,[7],84%
same,residual activity,[8],96%
same,residual activity,[9],92%
same,residual activity,[10],108%
same,residual activity,[11],110%
same,residual activity,[12],108%
same,residual activity,[13],111%
same,residual activity,[14],106% (inactive)
same,residual activity,[15],112%
same,residual activity,[16],111%
same,residual activity,[17],108%
same,residual activity,[18],88%
